Test results published in PubChem BioAssay AID1654 (Sanford-Burnham Center for Chemical Genomics, 2009).
Hit rate of the full screen: of about 290,000 compounds, about 1,500 (0.52%) were called active. The list comes from a sample in which actives are over-represented; it also holds similar structures and randomly drawn compounds. Values without a mark were called inactive. Rule as the data show it: active = inhibition above about 50%; inactive = the rest.

Molecular target: Dual specificity protein phosphatase 3 (Homo sapiens) (UniProt P51452)
Test: VHR1 phosphatase inhibitors, primary screen, biochemical, absorbance, uHTS (AID 1654)
Conditions: recombinant VHR phosphatase, pNPP absorbance, at 13.3 µM, stronger effect = higher value

Dual specificity protein phosphatase 3 (Homo sapiens), sequence (P51452 whole entry, looked up): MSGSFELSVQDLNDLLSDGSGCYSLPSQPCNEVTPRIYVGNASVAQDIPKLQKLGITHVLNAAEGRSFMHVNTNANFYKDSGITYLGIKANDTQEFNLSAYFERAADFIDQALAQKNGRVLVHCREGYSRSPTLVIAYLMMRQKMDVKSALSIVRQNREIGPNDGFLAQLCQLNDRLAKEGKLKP

SMILES | inhibition
NNC(=O)c1nnn(-c2nonc2N)c1CN1CCCC1 | 52.8% (active)
O=C(O)C(NS(=O)(=O)c1cccc2nsnc12)c1ccccc1 (stereo unspecified) | 13.3%
COCCCNC(=O)C1CC(=O)N(c2ccc(C)cc2)C1 (stereo unspecified) | 3.4%
CCCn1c(C(O)c2cc(OC)ccc2OC)nc2ccccc21 (stereo unspecified) | 6.4%
Cc1cc(C)c(C#N)c(Nc2cccc(Br)c2)n1 | 0.3%
Cc1cc(=O)oc2c3c(cc(OCC(=O)NCc4ccccn4)c12)OC(C)(C)CC3 | -2.9%
CCOC(=O)CCc1c(C)c2ccc(OCc3nn[nH]n3)c(C)c2oc1=O | -7.7%
O=C(O)C1=NN(c2c(F)c(F)cc(F)c2F)C(=O)CC1 | -11.9%
CCc1ccc2nc3sc(C(=O)Nc4nnc(CC)s4)c(N)c3cc2c1 | 52.7% (active)
CC(=O)Nc1ccc(NC(=O)CSc2nnnn2-c2ccccc2F)cc1 | 30%
Cn1c(=O)n(C)c2cc(S(=O)(=O)N3CCCc4ccccc43)ccc21 | 3.5%
Cc1ccc(-n2[nH]c(C)c(/C=N/N3C(=O)c4cccc5cccc(c45)C3=O)c2=O)cc1 | 20.9%
COc1cc(C(=O)NCc2ccc(-n3cccc3)cc2)cc(OC)c1OC | 33.3%
CCOC(=O)c1ccc(NC(=O)c2nc[nH]c2C(=O)N[C@@H](CCCCNC(=O)OC(C)(C)C)C(=O)OC(C)(C)C)cc1 | 3.3%
CCCCc1ccc(NC(=S)NCCCN2CCOCC2)cc1 | 52.9% (active)
CCS(=O)(=O)NCCc1ccc(OC)c(OC)c1 | 3.5%
CCOc1ncccc1C(=O)N(C)CC(=O)Nc1ccc(F)cc1 | 59.9% (active)
CCc1ccccc1NC(=O)c1ccc2c(c1)CCN2S(C)(=O)=O | -17.9%
CN(C(=O)C1CCN(c2ncnc3c2nc2n3CCCCC2)CC1)C1CCCCC1 | 21.1%
CCCCNC(=O)C1CCCN(S(=O)(=O)c2ccc(S(=O)(=O)NCC(C)C)cc2)C1 (stereo unspecified) | 6.5%
CCOC(=O)c1ccc2[nH]c3c(c2c1)CCCC3NC=O (stereo unspecified) | 5.2%
Cc1cc(OC(=O)c2ccc(OC(C)C)cc2)c([N+](=O)[O-])c(=O)[nH]1 | -18%
Cc1ccccc1NS(=O)(=O)CCCCC(Cl)(Cl)Cl | 15.4%
O=S(=O)(NC1CCCCC1N1CCCCC1)c1ccc(Cl)cc1 (stereo unspecified) | 52% (active)
CC(=O)c1ccc(NC(=O)CCc2nnc3ccc(NCc4ccco4)nn23)cc1 | -9.1%
COc1cc2c(cc1OC)C(C)N(S(=O)(=O)c1cnc(Cl)c(Cl)c1)CC2 (stereo unspecified) | 51.2% (active)
